# Results taken from ChEMBL document CHEMBL2218924, “A broad activity screen in support of a chemogenomic map for kinase signalling research and drug discovery” (Biochem J, 2013).
# Tests used:
# [1] = molecular target: Homeodomain-interacting protein kinase 2 (Homo sapiens) (UniProt Q9H2X6); details: at 10 µM
# [2] = molecular target: T1, Serine/threonine-protein kinase haspin (Homo sapiens) (UniProt Q8TF76); details: at 10 µM
# T1 sequence (whole entry): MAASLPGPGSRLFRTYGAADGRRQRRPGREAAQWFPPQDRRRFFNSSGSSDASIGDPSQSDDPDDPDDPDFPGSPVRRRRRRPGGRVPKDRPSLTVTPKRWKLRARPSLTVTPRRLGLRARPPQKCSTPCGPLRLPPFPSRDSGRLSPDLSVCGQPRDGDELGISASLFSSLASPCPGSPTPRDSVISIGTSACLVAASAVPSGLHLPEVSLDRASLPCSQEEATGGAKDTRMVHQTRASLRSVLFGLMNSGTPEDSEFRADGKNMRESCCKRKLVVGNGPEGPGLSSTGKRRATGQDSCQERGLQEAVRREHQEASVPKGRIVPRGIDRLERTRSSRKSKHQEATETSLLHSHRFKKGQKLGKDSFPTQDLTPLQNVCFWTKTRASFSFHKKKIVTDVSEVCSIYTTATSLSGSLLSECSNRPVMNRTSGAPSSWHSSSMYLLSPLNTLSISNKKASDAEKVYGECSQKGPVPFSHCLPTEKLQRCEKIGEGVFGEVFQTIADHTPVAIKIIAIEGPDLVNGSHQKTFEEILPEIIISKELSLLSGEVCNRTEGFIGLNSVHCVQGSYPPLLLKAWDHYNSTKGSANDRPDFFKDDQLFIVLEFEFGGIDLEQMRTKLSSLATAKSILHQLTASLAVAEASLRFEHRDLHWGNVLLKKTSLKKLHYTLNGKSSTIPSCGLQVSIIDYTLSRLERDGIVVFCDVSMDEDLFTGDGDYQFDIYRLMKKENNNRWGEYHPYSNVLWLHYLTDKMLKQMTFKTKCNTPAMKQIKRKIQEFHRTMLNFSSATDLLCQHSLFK
# [3] = molecular target: Tyrosine-protein kinase HCK (Homo sapiens) (UniProt P08631); details: at 1 µM
# Sequence of Tyrosine-protein kinase HCK (Homo sapiens) (P08631 2-526 limits assumed): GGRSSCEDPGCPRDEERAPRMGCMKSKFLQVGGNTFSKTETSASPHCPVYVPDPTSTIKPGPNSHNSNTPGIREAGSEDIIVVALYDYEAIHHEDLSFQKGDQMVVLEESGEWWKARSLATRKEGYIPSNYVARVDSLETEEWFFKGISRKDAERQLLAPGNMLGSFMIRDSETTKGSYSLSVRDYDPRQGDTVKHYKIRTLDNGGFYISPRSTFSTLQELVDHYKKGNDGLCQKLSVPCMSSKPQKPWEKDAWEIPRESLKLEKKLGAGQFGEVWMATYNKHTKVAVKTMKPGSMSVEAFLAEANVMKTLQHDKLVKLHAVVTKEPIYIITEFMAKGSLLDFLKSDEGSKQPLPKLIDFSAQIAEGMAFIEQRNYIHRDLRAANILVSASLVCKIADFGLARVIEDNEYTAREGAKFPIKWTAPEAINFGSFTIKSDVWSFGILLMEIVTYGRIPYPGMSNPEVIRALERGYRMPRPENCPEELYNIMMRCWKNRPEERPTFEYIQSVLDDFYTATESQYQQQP
# [4] = molecular target: Tyrosine-protein kinase HCK (Homo sapiens) (UniProt P08631); details: at 10 µM
# [5] = molecular target: Tyrosine-protein kinase HCK (Homo sapiens) (UniProt P08631); details: at 1 µM; remark: listed apart in the source
# [6] = molecular target: Tyrosine-protein kinase HCK (Homo sapiens) (UniProt P08631); details: at 10 µM; remark: listed apart in the source
# [7] = molecular target: Insulin-like growth factor 1 receptor (Homo sapiens) (UniProt P08069); details: at 1 µM
# Sequence of Insulin-like growth factor 1 receptor (Homo sapiens) (P08069 31-736 limits assumed): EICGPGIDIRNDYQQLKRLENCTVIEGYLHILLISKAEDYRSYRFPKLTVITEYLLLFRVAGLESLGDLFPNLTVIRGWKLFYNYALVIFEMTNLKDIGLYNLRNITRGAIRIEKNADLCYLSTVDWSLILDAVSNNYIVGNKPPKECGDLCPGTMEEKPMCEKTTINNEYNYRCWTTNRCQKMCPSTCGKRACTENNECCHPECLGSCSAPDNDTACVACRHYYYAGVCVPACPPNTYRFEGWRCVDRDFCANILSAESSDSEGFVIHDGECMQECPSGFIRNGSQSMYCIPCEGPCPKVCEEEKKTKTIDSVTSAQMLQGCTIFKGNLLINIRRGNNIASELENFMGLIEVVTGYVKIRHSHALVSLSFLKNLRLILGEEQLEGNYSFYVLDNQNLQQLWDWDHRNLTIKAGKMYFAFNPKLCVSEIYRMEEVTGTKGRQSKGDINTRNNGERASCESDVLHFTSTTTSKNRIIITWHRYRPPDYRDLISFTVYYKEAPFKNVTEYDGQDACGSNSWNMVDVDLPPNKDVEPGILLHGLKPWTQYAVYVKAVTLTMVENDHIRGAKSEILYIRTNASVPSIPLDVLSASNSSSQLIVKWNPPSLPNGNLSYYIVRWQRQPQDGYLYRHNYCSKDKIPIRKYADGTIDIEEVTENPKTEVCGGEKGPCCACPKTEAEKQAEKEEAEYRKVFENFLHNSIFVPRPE
# Sequence of Insulin-like growth factor 1 receptor (Homo sapiens) (P08069 741-1367 limits assumed): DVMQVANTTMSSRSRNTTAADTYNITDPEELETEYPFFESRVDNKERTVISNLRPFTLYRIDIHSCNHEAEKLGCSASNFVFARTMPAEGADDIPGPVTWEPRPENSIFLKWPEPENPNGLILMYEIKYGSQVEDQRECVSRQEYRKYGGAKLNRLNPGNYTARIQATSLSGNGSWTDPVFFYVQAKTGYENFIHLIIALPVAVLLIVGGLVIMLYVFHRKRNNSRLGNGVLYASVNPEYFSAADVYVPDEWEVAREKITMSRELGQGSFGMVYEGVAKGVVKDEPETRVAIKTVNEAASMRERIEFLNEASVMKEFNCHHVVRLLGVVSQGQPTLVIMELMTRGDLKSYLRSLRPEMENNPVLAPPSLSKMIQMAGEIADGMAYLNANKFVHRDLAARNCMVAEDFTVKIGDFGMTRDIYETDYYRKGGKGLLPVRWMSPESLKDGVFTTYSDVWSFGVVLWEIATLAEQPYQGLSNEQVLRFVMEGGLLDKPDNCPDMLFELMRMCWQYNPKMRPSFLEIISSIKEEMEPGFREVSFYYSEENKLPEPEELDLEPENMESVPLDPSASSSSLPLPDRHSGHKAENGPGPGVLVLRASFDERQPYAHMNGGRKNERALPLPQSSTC
# [8] = molecular target: Homeodomain-interacting protein kinase 3 (Homo sapiens) (UniProt Q9H422); details: at 1 µM
# Sequence of Homeodomain-interacting protein kinase 3 (Homo sapiens) (Q9H422 whole entry, looked up): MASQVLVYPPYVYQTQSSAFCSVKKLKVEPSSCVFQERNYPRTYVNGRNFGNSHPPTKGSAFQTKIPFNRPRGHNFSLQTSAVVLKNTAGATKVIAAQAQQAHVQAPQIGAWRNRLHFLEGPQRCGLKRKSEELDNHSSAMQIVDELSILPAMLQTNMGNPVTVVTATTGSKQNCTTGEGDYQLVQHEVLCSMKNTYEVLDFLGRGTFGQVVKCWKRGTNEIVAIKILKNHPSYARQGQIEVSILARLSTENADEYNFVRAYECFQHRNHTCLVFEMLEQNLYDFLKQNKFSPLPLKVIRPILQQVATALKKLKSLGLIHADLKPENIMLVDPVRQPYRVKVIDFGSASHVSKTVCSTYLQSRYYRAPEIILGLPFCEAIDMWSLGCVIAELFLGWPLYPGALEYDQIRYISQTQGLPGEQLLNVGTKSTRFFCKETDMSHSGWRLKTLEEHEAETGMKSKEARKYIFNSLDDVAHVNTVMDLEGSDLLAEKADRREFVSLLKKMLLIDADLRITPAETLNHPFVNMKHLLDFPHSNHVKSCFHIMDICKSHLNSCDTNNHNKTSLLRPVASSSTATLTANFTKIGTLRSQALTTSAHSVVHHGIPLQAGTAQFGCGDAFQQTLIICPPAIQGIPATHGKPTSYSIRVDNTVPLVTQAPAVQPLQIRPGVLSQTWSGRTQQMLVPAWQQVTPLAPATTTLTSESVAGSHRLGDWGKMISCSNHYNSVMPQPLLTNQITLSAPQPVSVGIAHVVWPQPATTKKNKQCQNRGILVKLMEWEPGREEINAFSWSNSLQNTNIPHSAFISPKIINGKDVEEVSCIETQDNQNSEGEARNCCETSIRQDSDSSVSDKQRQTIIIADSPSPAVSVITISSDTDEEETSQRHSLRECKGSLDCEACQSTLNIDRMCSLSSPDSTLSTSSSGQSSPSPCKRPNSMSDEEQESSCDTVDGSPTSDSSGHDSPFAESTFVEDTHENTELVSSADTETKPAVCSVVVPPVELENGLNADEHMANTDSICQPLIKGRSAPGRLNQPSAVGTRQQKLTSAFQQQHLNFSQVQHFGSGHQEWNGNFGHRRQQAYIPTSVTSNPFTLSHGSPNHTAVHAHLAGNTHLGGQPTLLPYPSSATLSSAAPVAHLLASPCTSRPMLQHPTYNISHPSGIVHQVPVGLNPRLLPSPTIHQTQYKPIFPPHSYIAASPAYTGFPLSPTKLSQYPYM
# [9] = molecular target: Homeodomain-interacting protein kinase 3 (Homo sapiens) (UniProt Q9H422); details: at 10 µM
# [10] = molecular target: T1, Serine/threonine-protein kinase haspin (Homo sapiens); details: at 1 µM
# Sequence of Homeodomain-interacting protein kinase 2 (Homo sapiens) (Q9H2X6 whole entry, looked up): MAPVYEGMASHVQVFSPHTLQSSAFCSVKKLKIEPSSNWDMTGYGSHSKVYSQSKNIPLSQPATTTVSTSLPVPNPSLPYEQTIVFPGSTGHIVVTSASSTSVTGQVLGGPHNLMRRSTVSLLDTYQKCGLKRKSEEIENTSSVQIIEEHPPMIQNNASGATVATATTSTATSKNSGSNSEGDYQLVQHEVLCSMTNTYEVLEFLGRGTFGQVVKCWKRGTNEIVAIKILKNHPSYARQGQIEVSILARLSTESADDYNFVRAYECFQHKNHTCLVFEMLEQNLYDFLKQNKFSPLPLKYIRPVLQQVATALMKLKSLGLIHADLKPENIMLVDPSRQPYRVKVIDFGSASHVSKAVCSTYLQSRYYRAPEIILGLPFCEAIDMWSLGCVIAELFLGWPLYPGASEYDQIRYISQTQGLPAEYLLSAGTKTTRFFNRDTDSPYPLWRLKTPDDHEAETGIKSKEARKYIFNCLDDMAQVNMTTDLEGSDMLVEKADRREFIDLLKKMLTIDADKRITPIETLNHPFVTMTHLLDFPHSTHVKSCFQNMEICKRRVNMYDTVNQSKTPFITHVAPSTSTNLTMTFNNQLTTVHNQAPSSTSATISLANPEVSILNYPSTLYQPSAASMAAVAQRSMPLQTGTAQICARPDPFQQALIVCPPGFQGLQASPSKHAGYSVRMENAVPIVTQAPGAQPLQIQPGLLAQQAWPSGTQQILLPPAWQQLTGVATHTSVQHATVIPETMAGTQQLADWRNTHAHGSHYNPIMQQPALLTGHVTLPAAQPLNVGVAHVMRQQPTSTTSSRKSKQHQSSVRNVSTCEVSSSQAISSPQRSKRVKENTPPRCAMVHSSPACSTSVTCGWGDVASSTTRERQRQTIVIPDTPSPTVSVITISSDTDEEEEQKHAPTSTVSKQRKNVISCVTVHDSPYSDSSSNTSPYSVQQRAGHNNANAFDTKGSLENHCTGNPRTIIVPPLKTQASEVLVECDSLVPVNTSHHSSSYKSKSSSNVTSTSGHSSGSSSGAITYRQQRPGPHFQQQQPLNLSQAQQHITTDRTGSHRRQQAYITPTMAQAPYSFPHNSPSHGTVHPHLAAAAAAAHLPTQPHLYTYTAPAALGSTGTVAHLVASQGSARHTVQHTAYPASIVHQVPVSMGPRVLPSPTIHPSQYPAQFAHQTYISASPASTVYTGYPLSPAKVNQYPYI
smiles,measurement,setting,value
COc1ccc2c(c[n+](C)c3c4cc5c(cc4ccc23)OCO5)c1OC,residual activity,[1],86%
same,residual activity,[2],69%
same,residual activity,[3],92%
same,residual activity,[4],60%
same,residual activity,[5],95%
same,residual activity,[6],92%
same,residual activity,[7],138%
O=C1Nc2ccc3ncsc3c2/C1=C/c1c[nH]cn1,residual activity,[1],4%
same,residual activity,[8],31%
same,residual activity,[9],4%
same,residual activity,[10],3%
same,residual activity,[2],1%
same,residual activity,[3],58%
same,residual activity,[4],19%
same,residual activity,[5],67%
same,residual activity,[6],24%
same,residual activity,[7],132%
c1cc(-c2cnn3cc(-c4ccc(OCCN5CCCCC5)cc4)cnc23)ccn1,residual activity,[1],14%
same,residual activity,[9],45%
same,residual activity,[10],38%
same,residual activity,[2],4%
same,residual activity,[3],64%
same,residual activity,[4],18%
same,residual activity,[5],32%
same,residual activity,[6],4%
CN[C@@H]1C[C@H]2O[C@@](C)([C@@H]1OC)n1c3ccccc3c3c4c(c5c6ccccc6n2c5c31)C(=O)NC4,residual activity,[8],74%
same,residual activity,[9],27%
same,residual activity,[3],0%
COc1cc(OC)c(/C=C2\C(=O)Nc3ccccc32)c(OC)c1,residual activity,[1],96%
same,residual activity,[8],103%
same,residual activity,[9],98%
same,residual activity,[10],70%
same,residual activity,[2],61%
same,residual activity,[3],89%
same,residual activity,[4],69%
same,residual activity,[5],93%
same,residual activity,[7],93%
COC(=O)[C@@]1(O)C[C@H]2O[C@]1(C)n1c3ccccc3c3c4c(c5c6ccccc6n2c5c31)C(=O)NC4,residual activity,[1],-1%
same,residual activity,[8],54%
same,residual activity,[9],-4%
same,residual activity,[10],8%
same,residual activity,[2],5%
same,residual activity,[3],3%
same,residual activity,[4],1%
same,residual activity,[5],1%
same,residual activity,[6],4%
same,residual activity,[7],77%
N/C(=N\[N+](=O)[O-])N/N=C\c1ccc(-c2cccc([N+](=O)[O-])c2)o1,residual activity,[1],83%
same,residual activity,[10],97%
same,residual activity,[2],80%
same,residual activity,[3],70%
same,residual activity,[4],49%
C[S+]([O-])c1ccc(-c2nc(-c3ccc(F)cc3)c(-c3ccncc3)[nH]2)cc1 (centres undefined),residual activity,[1],100%
same,residual activity,[8],110%
same,residual activity,[9],102%
same,residual activity,[10],88%
same,residual activity,[2],35%
same,residual activity,[3],105%
same,residual activity,[4],52%
same,residual activity,[5],93%
same,residual activity,[6],61%
same,residual activity,[7],102%
COc1cc2ncnc(Nc3ccc(OCc4ccccc4)cc3)c2cc1OC,residual activity,[1],84%
same,residual activity,[8],100%
same,residual activity,[9],96%
same,residual activity,[10],77%
same,residual activity,[2],45%
same,residual activity,[3],35%
same,residual activity,[4],19%
same,residual activity,[5],90%
same,residual activity,[6],83%
same,residual activity,[7],120%
O=C1c2ccccc2-c2nc3nnnn3nc21,residual activity,[2],74%
same,residual activity,[4],76%
same,residual activity,[7],129%
CCc1nc(-c2ccc(OC)cc2)[nH]c1-c1ccncc1,residual activity,[10],45%
same,residual activity,[2],4%
same,residual activity,[3],72%
same,residual activity,[4],64%
same,residual activity,[5],115%
same,residual activity,[6],104%
same,residual activity,[7],112%
CC(C)(C)c1cc(C=C(C#N)C#N)cc(Br)c1O,residual activity,[1],71%
same,residual activity,[8],101%
same,residual activity,[9],98%
same,residual activity,[10],105%
same,residual activity,[2],54%
same,residual activity,[3],77%
same,residual activity,[4],8%
same,residual activity,[5],102%
same,residual activity,[7],130%
CC(C)[C@H](CO)Nc1nc(Nc2cccc(Cl)c2)c2ncn(C(C)C)c2n1,residual activity,[1],36%
same,residual activity,[9],77%
same,residual activity,[10],100%
same,residual activity,[2],94%
same,residual activity,[3],20%
same,residual activity,[4],4%
same,residual activity,[5],30%
same,residual activity,[6],4%
same,residual activity,[7],98%
CCn1cnc2c(Nc3cccc(Cl)c3)nc(N[C@@H]3CCCC[C@@H]3N)nc21,residual activity,[1],47%
same,residual activity,[8],99%
same,residual activity,[9],80%
same,residual activity,[10],48%
same,residual activity,[2],3%
same,residual activity,[3],24%
same,residual activity,[4],4%
same,residual activity,[5],24%
same,residual activity,[6],4%
same,residual activity,[7],95%
O=c1[nH]c2ccccc2n1C1CCN(Cc2ccc(-c3nc4cc5[nH]cnc5cc4nc3-c3ccccc3)cc2)CC1,residual activity,[1],64%
same,residual activity,[8],97%
same,residual activity,[9],91%
same,residual activity,[10],76%
same,residual activity,[2],49%
same,residual activity,[3],91%
same,residual activity,[4],42%
same,residual activity,[5],102%
same,residual activity,[6],91%
same,residual activity,[7],125%
COc1ccc2c(c1)/C(=C/c1cnc[nH]1)C(=O)N2,residual activity,[9],49%
same,residual activity,[10],37%
same,residual activity,[2],13%
same,residual activity,[3],71%
same,residual activity,[4],33%
same,residual activity,[6],49%
O=C1NC(=O)c2c1c1c3ccccc3n3c1c1c2c2ccccc2n1C1CCC3O1,residual activity,[1],26%
same,residual activity,[8],-2%
same,residual activity,[9],-2%
same,residual activity,[10],50%
same,residual activity,[2],22%
same,residual activity,[3],76%
same,residual activity,[4],94%
same,residual activity,[5],92%
same,residual activity,[6],83%
same,residual activity,[7],73%
O=[N+]([O-])/C=C/c1ccc2c(c1)OCO2,residual activity,[8],101%
same,residual activity,[9],99%
same,residual activity,[10],128%
same,residual activity,[2],115%
same,residual activity,[3],85%
same,residual activity,[4],73%
same,residual activity,[6],94%
same,residual activity,[7],131%
